These results are taken from PubChem BioAssay AID493131 (Broad Institute, 2011).

Molecules are shown by their SMILES. Out of some 340,000 compounds screened, about 3,300 (0.97%) were called active.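 Rule for the calls: active = mean activation above about 17%, with every replicate also reaching it (limit read from the data, passing the limit was not always enough); inconclusive = only one of the two conditions met; inactive = the rest.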 The full list was thinned out, with actives kept by preference.

For this assay, the target named is Protein FosB (Mus musculus) (UniProt P13346). Briefly: activators of delta FosB homodimer, primary screen, biochemical, fluorescence polarization, TAMRA-CDK5 oligo, single point (AID 493131).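 Note: fluorescence polarization rise as delta FosB binds a TAMRA Cdk5 AP-1 oligo.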 The note with it: purified delta FosB, at 25 µM, hits give high values. (In general: Polarisation of emitted light reports the rotation of a fluorescent probe.)
Sequence of Protein FosB (Mus musculus) (P13346 whole entry, looked up): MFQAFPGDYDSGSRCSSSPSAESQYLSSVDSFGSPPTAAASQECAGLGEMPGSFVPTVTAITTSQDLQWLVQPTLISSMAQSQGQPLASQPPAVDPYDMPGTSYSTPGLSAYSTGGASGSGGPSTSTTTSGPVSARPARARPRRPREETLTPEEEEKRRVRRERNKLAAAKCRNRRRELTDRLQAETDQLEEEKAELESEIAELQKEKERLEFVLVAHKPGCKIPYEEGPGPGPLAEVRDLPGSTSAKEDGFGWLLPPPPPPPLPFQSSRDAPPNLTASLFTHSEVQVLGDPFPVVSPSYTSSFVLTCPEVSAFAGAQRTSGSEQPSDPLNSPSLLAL
For the compound `OC(Cn1c2ccccc2c2ccccc21)C[n+]1ccccc1` (stereo not given), the activation was 20.4% (active).

As to `C=CCN1C(=O)C2(C(C(=O)OCC)=C(N)Oc3c2c(=O)oc2ccccc32)c2ccccc21` (stereo not given), the activation is -8.76% (inactive).

Turning to `Cc1ccc(CN2CCCC(C(=O)c3ccc4c(c3)OCO4)C2)cc1C` (stereo not given), the activation was -3% (inactive).

In the case of `N#Cc1ccc(Cn2cc(C(=O)c3ccco3)c3ccccc32)cc1`, the activation is -7.9% (inactive).

Regarding `CC1([N+](=O)[O-])COP(=O)(Nc2ccc(F)cc2)OC1` (stereo not given), the activation was 2.39% (inactive).

As for `O=c1[nH]c(CN2CC=C(c3ccccc3)CC2)nc2scc(-c3cccs3)c12`, the activation was 35.5% (active).

Turning to `O=C(c1ccccc1)C(O)(CN1CCCCC1)c1ccccc1` (stereo not given), the activation is -1.99% (inactive).

Consider `CCN1CCN(c2nc3c(c(=O)[nH]2)CCC3)CC1`, for which the activation was -2.7% (inactive).

For `C[C@@]1([C@@H](NP(=O)(c2ccccc2)c2ccccc2)c2ccccc2)C[C@H]1CCO`, the activation was 0.415% (inactive).

For the compound `COC(=O)C1=C(c2cccc(OCc3ccccc3)c2)C[C@@H]2CC[C@H]1N2C(=O)NNCc1ccccc1`, the activation was -6.41% (inactive).
